Results reported in paper PMC7862700, “An all-to-all approach to the identification of sequence-specific readers for epigenetic DNA modifications on cytosine”.

Assays:
Test in all cases: DAPPL (digital affinity profiling via proximity ligation, sequencing); 10 mM Tris-HCl pH 7.5, 50 mM NaCl, 1 mM DTT, 4% glycerol, room temperature, 30 min; GST-TFs on glutathione beads, 16-mer random dsDNA library, 0.1% formaldehyde crosslink after washing; high values mean tight binding
Settings in all cases: protein: recombinant; tags: N-terminal GST; dsDNA, one strand shown
FLI1 = molecular target: T1, FLI1 (Homo sapiens, UniProt Q01543 1-452)
T1 sequence: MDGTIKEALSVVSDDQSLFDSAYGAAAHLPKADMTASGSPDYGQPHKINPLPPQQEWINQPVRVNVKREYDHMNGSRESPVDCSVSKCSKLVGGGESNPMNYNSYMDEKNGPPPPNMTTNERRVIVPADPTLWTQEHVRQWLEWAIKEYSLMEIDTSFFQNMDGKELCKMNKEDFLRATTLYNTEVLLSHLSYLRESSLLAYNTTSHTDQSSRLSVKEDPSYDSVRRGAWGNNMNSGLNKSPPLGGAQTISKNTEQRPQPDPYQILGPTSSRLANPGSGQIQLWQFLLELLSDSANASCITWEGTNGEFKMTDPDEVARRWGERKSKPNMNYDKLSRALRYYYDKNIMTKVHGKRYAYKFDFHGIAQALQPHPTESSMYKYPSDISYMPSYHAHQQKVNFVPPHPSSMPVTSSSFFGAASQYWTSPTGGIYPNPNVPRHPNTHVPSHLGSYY
Procedure, shortened: (§1)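 Human transcription factors carrying a GST fusion were produced in yeast, bound to glutathione beads, tagged with DNA barcodes and pooled together with a tag-only sample. Each pool was held with 200 nmole of a random double-stranded 16-mer DNA library in Tris/NaCl/DTT/glycerol buffer for 30 min at room temperature, then washed, crosslinked in 0.1% formaldehyde, proximity-ligated with BsaI/T4 ligase (1 h, 37 °C), PCR-amplified and sequenced on an Illumina NextSeq500. Binding signal is the read frequency of each hexamer for a given factor divided by its frequency in the tag-only sample.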

ELK1 = molecular target: T2, ELK1 (Homo sapiens, UniProt P19419 1-428)
T2 sequence: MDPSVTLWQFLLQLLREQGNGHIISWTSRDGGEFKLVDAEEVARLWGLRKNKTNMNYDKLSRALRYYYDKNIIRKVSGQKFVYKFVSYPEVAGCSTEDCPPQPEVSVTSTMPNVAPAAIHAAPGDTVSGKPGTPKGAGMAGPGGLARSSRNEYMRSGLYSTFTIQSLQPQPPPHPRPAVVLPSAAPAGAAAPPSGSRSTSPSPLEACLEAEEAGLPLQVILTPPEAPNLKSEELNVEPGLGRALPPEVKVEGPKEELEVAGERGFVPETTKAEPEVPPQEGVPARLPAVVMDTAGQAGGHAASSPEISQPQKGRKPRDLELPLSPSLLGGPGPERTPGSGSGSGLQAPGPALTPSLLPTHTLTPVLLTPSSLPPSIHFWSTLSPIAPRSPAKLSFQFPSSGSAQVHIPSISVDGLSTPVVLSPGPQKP
Procedure, shortened: as §1

GABPA = molecular target: T3, GABPA (Homo sapiens, UniProt Q06546 1-454)
T3 sequence: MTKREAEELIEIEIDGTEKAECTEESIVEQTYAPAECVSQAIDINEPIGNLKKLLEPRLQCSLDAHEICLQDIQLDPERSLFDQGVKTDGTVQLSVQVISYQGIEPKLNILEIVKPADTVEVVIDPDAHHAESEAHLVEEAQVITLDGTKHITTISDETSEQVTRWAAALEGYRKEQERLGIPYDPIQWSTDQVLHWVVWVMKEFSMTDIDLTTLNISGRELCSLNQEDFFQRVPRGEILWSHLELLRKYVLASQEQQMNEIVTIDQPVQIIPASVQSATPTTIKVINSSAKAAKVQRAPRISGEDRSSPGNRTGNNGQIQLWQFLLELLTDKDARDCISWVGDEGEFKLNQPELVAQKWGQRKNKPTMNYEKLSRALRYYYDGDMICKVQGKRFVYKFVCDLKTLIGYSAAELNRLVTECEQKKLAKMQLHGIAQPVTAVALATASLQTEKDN
Procedure, shortened: as §1

ERG = molecular target: T4, ERG (Homo sapiens, UniProt P11308 1-479)
T4 sequence: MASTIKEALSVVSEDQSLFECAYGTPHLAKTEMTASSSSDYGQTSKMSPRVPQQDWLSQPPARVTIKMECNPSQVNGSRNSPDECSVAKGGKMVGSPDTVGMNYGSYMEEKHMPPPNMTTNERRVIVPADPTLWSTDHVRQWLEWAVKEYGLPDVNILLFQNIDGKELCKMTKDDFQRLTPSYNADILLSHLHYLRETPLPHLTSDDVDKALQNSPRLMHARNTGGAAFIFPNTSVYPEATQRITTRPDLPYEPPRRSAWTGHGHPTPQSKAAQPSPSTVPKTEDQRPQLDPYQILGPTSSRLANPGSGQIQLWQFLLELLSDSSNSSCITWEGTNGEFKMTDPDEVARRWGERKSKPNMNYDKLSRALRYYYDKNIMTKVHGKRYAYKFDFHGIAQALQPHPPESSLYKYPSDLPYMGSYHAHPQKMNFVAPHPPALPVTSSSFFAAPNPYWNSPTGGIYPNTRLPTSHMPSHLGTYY
Procedure, shortened: as §1

ELF1 = ELF1 (Homo sapiens, UniProt P32519 1-619)
Procedure, shortened: as §1

SPI1 = SPI1 (Homo sapiens, UniProt P17947 1-270)
Procedure, shortened: as §1

SPIB = SPIB (Homo sapiens, UniProt Q01892 1-262)
Procedure, shortened: as §1

ELK3 = molecular target: T5, ELK3 (Homo sapiens, UniProt P41970 1-407)
T5 sequence: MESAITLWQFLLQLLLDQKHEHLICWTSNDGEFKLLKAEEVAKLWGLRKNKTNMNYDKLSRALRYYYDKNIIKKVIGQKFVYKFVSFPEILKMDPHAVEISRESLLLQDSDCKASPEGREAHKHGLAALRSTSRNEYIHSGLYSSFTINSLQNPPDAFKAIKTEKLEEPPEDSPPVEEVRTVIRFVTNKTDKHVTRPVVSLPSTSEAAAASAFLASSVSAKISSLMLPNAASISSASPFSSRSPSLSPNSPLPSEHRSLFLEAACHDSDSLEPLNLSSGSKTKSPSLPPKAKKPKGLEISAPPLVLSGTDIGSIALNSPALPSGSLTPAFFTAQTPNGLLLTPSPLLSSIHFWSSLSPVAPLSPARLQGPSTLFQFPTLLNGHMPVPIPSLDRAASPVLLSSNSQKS
Procedure, shortened: as §1

ETV5 = ETV5 (Homo sapiens, UniProt P41161 1-510)
Procedure, shortened: as §1

SPIC = molecular target: T6, SPIC (Homo sapiens, UniProt Q8N5J4 1-248)
T6 sequence: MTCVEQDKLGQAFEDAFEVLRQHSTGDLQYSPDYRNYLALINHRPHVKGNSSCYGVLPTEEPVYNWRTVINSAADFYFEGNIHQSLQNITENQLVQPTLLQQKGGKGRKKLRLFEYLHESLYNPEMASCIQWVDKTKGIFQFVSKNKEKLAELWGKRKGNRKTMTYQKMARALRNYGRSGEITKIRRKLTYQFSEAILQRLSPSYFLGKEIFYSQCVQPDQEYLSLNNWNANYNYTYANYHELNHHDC
Procedure, shortened: as §1

ETV3L = molecular target: T7, ETV3L (Homo sapiens, UniProt Q6ZN32 1-361)
T7 sequence: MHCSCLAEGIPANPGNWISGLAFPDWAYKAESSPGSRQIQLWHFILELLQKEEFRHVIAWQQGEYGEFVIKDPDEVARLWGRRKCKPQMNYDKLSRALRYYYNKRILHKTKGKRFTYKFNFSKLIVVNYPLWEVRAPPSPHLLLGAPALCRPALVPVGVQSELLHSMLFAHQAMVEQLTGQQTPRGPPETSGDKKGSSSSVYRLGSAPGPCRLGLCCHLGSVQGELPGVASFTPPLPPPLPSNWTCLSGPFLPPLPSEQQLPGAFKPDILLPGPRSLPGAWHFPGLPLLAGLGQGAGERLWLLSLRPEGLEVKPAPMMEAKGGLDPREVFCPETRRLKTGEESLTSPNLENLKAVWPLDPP
Procedure, shortened: as §1

ETS2 = molecular target: T8, ETS2 (Homo sapiens, UniProt P15036 1-469)
T8 sequence: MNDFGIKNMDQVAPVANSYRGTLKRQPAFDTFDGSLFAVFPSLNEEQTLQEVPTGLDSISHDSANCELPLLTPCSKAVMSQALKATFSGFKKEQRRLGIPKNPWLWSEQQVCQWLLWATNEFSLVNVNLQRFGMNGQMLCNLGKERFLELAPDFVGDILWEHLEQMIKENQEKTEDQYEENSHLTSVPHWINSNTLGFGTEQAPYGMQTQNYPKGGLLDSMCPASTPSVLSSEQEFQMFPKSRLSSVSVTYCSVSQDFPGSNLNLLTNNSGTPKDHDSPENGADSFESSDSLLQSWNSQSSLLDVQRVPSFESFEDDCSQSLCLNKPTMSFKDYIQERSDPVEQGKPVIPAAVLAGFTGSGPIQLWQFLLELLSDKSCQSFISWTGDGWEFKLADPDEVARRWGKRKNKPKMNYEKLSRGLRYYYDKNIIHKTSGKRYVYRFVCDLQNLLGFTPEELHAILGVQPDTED
Procedure, shortened: as §1

SPDEF = molecular target: T9, SPDEF (Homo sapiens, UniProt O95238 1-335)
T9 sequence: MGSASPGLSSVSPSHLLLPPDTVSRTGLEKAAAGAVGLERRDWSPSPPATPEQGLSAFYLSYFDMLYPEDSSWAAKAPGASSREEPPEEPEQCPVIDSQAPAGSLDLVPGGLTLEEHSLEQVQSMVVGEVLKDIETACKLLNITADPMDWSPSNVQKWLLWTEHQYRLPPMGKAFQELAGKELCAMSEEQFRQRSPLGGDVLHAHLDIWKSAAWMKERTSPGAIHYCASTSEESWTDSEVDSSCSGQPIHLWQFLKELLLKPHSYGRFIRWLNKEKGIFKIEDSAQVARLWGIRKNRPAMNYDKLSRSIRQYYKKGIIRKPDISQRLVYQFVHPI
Procedure, shortened: as §1

ETV3 = molecular target: T10, ETV3 (Homo sapiens, UniProt P41162-2 1-143)
T10 sequence: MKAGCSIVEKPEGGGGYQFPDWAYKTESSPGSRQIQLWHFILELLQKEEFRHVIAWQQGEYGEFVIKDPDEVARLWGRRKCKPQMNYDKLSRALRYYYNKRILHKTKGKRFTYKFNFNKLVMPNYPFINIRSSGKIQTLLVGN
Procedure, shortened: as §1

ETV6 = ETV6 (Homo sapiens, UniProt P41212 1-452)
Procedure, shortened: as §1

Chain of ELF1 (P32519 whole entry): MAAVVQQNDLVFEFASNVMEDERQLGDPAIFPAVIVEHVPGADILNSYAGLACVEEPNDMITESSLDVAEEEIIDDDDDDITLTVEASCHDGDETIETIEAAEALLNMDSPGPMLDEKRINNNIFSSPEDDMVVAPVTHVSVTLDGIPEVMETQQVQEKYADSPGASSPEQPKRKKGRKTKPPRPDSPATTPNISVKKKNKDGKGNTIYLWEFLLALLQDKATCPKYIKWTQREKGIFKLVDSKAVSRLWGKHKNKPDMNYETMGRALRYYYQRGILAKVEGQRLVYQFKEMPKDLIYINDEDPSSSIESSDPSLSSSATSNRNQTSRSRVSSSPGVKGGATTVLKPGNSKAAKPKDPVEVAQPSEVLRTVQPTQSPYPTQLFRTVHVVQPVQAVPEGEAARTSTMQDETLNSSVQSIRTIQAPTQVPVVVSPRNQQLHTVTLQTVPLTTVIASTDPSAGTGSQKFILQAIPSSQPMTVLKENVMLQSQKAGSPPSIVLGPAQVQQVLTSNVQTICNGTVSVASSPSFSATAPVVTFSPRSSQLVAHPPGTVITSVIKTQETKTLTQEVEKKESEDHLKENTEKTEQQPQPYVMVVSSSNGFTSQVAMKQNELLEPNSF
Chain of SPIB (Q01892 whole entry): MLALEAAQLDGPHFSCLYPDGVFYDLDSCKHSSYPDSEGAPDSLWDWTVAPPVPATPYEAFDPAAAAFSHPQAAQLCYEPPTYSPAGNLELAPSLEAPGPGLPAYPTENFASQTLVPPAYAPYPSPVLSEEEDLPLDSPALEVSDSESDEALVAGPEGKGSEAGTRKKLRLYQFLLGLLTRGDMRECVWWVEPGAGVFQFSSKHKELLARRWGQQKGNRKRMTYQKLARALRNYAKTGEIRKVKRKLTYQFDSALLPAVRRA
Chain of ETV6 (P41212 whole entry): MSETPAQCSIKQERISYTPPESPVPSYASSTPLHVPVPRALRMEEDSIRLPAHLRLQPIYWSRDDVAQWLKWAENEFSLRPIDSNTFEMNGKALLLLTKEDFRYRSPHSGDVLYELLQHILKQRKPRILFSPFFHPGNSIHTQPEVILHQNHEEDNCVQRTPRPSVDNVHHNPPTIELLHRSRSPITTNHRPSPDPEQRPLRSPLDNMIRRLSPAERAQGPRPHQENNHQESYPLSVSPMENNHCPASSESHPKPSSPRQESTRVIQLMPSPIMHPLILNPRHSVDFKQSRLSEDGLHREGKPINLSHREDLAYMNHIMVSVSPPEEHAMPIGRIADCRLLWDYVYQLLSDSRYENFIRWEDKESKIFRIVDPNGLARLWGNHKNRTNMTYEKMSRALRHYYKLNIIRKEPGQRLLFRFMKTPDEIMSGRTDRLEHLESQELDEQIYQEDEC
Chain of ETV5 (P41161 whole entry): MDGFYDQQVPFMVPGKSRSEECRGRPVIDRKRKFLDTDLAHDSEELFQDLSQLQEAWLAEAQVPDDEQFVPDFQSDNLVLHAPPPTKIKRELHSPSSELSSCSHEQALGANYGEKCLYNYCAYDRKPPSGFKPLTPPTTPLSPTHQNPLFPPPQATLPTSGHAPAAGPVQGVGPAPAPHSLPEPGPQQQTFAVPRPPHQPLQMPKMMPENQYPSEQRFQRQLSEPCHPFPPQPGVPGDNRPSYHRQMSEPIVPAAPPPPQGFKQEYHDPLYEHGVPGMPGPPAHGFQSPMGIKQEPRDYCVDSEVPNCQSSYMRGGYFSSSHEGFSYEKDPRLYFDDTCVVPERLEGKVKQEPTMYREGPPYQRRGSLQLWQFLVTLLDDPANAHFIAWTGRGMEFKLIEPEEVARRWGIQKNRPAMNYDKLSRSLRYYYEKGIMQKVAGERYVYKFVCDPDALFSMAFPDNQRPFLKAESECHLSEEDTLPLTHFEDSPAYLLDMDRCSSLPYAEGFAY

## ATGGCG
FLI1
  binding signal: 1 fold enrichment (6-mer frequency, TF over GST control)
ELK1
  binding signal: 1.05 fold enrichment (6-mer frequency, TF over GST control)
GABPA
  binding signal: 1.04 fold enrichment (6-mer frequency, TF over GST control)
ERG
  binding signal: 1.02 fold enrichment (6-mer frequency, TF over GST control)
ELF1
  binding signal: 1.06 fold enrichment (6-mer frequency, TF over GST control)
SPI1
  binding signal: 1.03 fold enrichment (6-mer frequency, TF over GST control)
SPIB
  binding signal: 1.01 fold enrichment (6-mer frequency, TF over GST control)
ELK3
  binding signal: 1.01 fold enrichment (6-mer frequency, TF over GST control)
ETV5
  binding signal: 1.02 fold enrichment (6-mer frequency, TF over GST control)
SPIC
  binding signal: 1.16 fold enrichment (6-mer frequency, TF over GST control)
ETV3L
  binding signal: 1.03 fold enrichment (6-mer frequency, TF over GST control)
ETS2
  binding signal: 1.11 fold enrichment (6-mer frequency, TF over GST control)
SPDEF
  binding signal: 1.02 fold enrichment (6-mer frequency, TF over GST control)
ETV3
  binding signal: 1.09 fold enrichment (6-mer frequency, TF over GST control)
ETV6
  binding signal: 1.05 fold enrichment (6-mer frequency, TF over GST control)
